# An excerpt weighted towards active compounds, which were near 14% of everything screened.
# 4MU fluor – 4-MU region autofluorescence. compound autofluorescence, 340/450 nm, 4-MU equivalents; hits give high values. max dye-equivalent concentration, M. hit rate 11% among 59,000. AID 589; in the data active = max dye-equivalent concentration above about 10 nM; inconclusive = mostly about 1.1 nM to 9.6 nM
#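 Compounds in 100 mM Tris, pH 8.0, incubated 15 min at room temperature, then fluorescence read at 340 nm excitation/450 nm emission. Signal converted to 4-MU dye-equivalent concentration using an on-plate six-point 4-MU standard curve.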
# HADH2 inhib – inhibitors of human HADH2 dehydrogenase; recombinant HADH2, NADH fluorescence, beta-hydroxybutyryl-CoA; Potency, µM (highest dose often 57.1 µM), inactives show top-dose activity change, negative = inhibition, usual class: inhibitors; AID 886; Q99714; hit rate 3.4% among 73,000; note: potency is the fitted concentration of half-maximal effect; % is set by controls: 0 for no effect and ±100 for the full control effect; nearly all actives have a fitted effect of over 60% in size
# Target sequence (Q99714 whole entry, looked up, one chain of several): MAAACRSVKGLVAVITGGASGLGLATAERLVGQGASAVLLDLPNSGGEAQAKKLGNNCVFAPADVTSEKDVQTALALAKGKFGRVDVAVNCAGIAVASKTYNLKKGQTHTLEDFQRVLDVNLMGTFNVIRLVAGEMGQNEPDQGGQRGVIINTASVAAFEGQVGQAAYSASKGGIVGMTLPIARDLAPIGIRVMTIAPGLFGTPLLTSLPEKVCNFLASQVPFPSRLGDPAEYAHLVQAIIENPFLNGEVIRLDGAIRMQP
#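 E. coli-expressed His-tagged HADH2 tested at 20 nM in alkaline Tris buffer (pH 9.0); oxidation of 90 uM beta-hydroxybutyryl-CoA with 1 mM NAD+ tracked fluorimetrically for 4 min.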
# HSD17B inh – inhibitors of human HSD17B10 dehydrogenase; Potency, µM (titrated, usually from 57.1 µM), without a hit: at the top dose activity change, negative = inhibition, usual class: inhibitors; hit rate 7.6% among 75,000; recombinant HSD17B10, NADH fluorescence kinetic;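 note: the protocol describes HADH2 (HSD17B10) and not the HSD17B4 of the title; potency is the fitted concentration of half-maximal effect; % is set by controls: 0 for no effect and ±100 for the full control effect; nearly all actives have a fitted effect of over 70% in size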
#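 Activity followed as NADH fluorescence increase (ex 360, em 450 nm) every 30 seconds for 4 min, using final 90 uM beta-hydroxybutyryl CoA and 1 mM NAD+. Recombinant His-tagged enzyme, 20 nM, pH 9.0 Tris buffer, 15 min compound preincubation.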
# A350 fluor – compound fluoresces in the Alexa 350 spectral region | hit rate 11% among 59,000 | Compound autofluorescence, 340/450 nm, Alexa 350 dye-equivalents; hits give high values | max dye-equivalent concentration, M; in the data active = max dye-equivalent concentration above about 10 nM; inconclusive = mostly about 1.1 nM to 9.6 nM
# CRE-bla Fsk – modulators of forskolin-stimulated CRE signaling in CHO cells | Potency, µM (top dose mostly 38.2 µM), without a hit: top-dose activity change, negative = inhibition, usual class: activators | CHO CRE-bla reporter (cAMP response element driving beta-lactamase), forskolin EC10, beta-lactamase ratio | hit rate 2.5% among 71,000 | AID 662; active = well fitted activation curve with a large enough effect in the signal ratio, with a control signal flat, not every such curve was filed as active; inconclusive = small, poorly fitted or top-dose-only effect, or effect the other way, or a change in a side signal; the % refers to the signal ratio; note: potency is the fitted concentration of half-maximal effect; % of control where 0% means no effect
#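 The 460nm/530nm emission ratio after CCF4 loading defined %Activity, from which AC50 values were obtained. CRE-bla CHO cells received compound dilution series together with an EC10 level of NKH 477 for 3 hours at 37 degrees Celsius.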
# AID923 – qHTS Assay for Allosteric/Competitive Inhibitors of Caspase-1: Spectroscopic Profiling in AFC Spectral Region. compound fluorescence, AFC spectral region (405/520 nm). Potency, µM (doses to about 57.5 µM), for inactives: at the top dose fluorescence increase, most hits filed as activators. hit rate 1.1% among 75,000; note: potency is the fitted concentration of half-maximal effect; 0% is about no effect
#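 Titrations up to 57 uM read every 20 sec for 3 min (405/520 nm) with 50 nM caspase 1 and 5 uM Ac-WEHD-AFC, pH 7.5 HEPES buffer. Fluorescence-vs-time intercept gave baseline, scaled against on-plate AFC standard.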
# An asterisk follows results filed as active; i = inactive; ? = inconclusive; · = not tested or not shown; [ ] = remark or other dose. Unless noted, calls come from the whole dose curve; as a rule, active = well fitted curve in the direction sought with a large enough effect; inconclusive = small, poorly fitted or top-dose-only effect, or another doubt; inactive = no such curve, though single readings can be large; an effect the other way counts as inactive or inconclusive.
SMILES,4MU fluor,HADH2 inhib,HSD17B inh,A350 fluor,CRE-bla Fsk,AID923
O=C(Nc1ccccc1C(=O)NCc1ccco1)c1ccccc1,·,-3%,-7%,·,?,1%
c1ccc(-c2csc(Nc3nc(N4CCOCC4)nc(N4CCOCC4)n3)n2)cc1,·,8%,3%,·,2µM*,0%
Nc1nc(N2CCN(C/C=C/c3ccccc3)CC2)nc2ccccc12,2.1e-08M*,6%,1%,?,-5%,1%
COc1ccccc1CN1CCCC2(CCN(C(=O)c3c(C)noc3C)CC2)C1,4.6e-08M*,11%,2%,5.8e-08M*,-3%,-1%
COc1ccccc1Oc1c(C)oc2c(CN3CCN(C)CC3)c(O)ccc2c1=O,1.1e-06M*,?,32µM*,1.6e-06M*,5%,10%
COc1cc(NC(=O)CN2c3cccc4cccc(c34)S2(=O)=O)cc(OC)c1OC,8.3e-08M*,78%,?,1e-07M*,?,-2%
COC(=O)N1CCC[C@@]2(CCN(c3ccccc3)C2)C1,i,10%,-4%,i,-3%,4%
O=C(Cn1c(-c2ccco2)nc2ccccc21)N1CCCCC1,i,?,25µM*,i,-1%,0%
CCOc1cc(S(=O)(=O)N2CCOCC2)ccc1F,i,5%,-1%,i,?,2%
COc1ccccc1NS(=O)(=O)c1ccc(Br)s1,i,6%,1%,i,-21%,1%
O=C1c2ccccc2NC2CCCCCN12 (stereo unspecified),5.7e-07M*,16µM*,32µM*,5.4e-07M*,4%,4%
O=C(Nc1ccc(Cl)cc1)Nc1ccccc1C(=O)NCc1ccco1,1.1e-08M*,0%,?,1.2e-08M*,-5%,-1%
COCCN1C(=O)c2ccccc2C(C(=O)NCC2CCCO2)C1c1c[nH]c2ccccc12 (stereo unspecified),i,-1%,1%,i,3%,-1%
COC(=O)c1[nH]c2cc(OC)c(OC)cc2c1NC(=O)CN1CCN(Cc2ccccc2)CC1,4.7e-08M*,25µM*,25µM*,1.2e-08M*,10µM*,-2%
CCOc1ccc2nc(COC(=O)c3ccco3)c(C(C)=O)[n+]([O-])c2c1,i,8%,-2%,i,5%,2%
C#C[C@@]1(O)CC[C@@H]2[C@@H]3CCC4=CC(=O)CC[C@@H]4[C@H]3CC[C@]21C,4.8e-07M*,0%[25.6 µM],2%[25.6 µM],4.3e-07M*,-8%[17.1 µM],2%[25.7 µM]
O=C(CN1CCN(c2ccccn2)CC1)NCCc1ccccc1,1.2e-08M*,14%,5%,1.4e-08M*,?,-1%
CSC1=C(C#N)C(c2ccccc2Cl)C2=C(CCCC2=O)N1 (stereo unspecified),3.2e-08M*,1%,-12%,3.3e-08M*,-4%,5%
NC(=O)c1nn(-c2ccccc2)nc1NC(=O)CN1CCCCC1,i,-3%,?,i,15%,0%
COc1ccc(C2C(C(=O)NCc3ccccn3)c3cc(OC)c(OC)cc3C(=O)N2C)cc1 (stereo unspecified),i,10%,15%,i,6%,1%
CCC(C)c1ccc(O)c(NC(=O)c2ncn[nH]2)c1 (stereo unspecified),i,-10%,-2%,i,-5%,-2%
CCCC1=C(C(=O)OCC)C(c2ccc(NC(C)=O)cc2)NC(=O)N1 (stereo unspecified),5.3e-08M*,-8%,32µM*,4.4e-08M*,27%,-2%
Cc1nc(N2CCOCC2)c2nc(-c3ccccc3)n(CCCN3CCCCC3C)c2n1 (stereo unspecified),·,-2%,25µM*,·,1%,0%
CC(=O)Nc1cc(-c2nn(CC(=O)N3CCCCC3)c(=O)c3ccccc23)ccc1N1CCOCC1,i,10%,5%,i,?,1%
CN=c1scc(C)n1/N=C/c1ccc(O)cc1,?,-8%,-16%,?,0%,4%
SMILES,4MU fluor,HADH2 inhib,HSD17B inh,A350 fluor,CRE-bla Fsk,AID923
Cc1ccc2c(c1[N+](=O)[O-])C(=O)c1ccccc1C2=O,·,0%,-4%,·,9%,-1%
O=C(CC1CCCCC1)N1CCN(c2ccccn2)CC1,i,6%,?,i,-3%,-1%
COc1ccc(S(=O)(=O)Cc2ccc(C(=O)N3CCN(c4cccc(C)c4)C(C)C3)o2)cc1 (stereo unspecified),·,-4%,5%,·,?,1%
Cc1ccc(NCc2nnc(SCC(=O)NCc3ccco3)n2CC2CCCO2)c(C)c1 (stereo unspecified),i,12%,1%,i,-4%,1%
O=C1CC(Sc2nnnn2C2CCCCC2)C(=O)N1c1ccccc1 (stereo unspecified),i,-2%,25µM*,i,?,2%
CCc1nnc(NS(=O)(=O)c2ccc(NC(=O)OC)cc2)s1,1.4e-07M*,?,-5%,1.6e-07M*,-6%,2%
S=P(N1CC1)(N1CC1)N1CC1,·,·,-5%,·,·,-2%
COC(=O)N1CCC2(CC1)CCN(c1ccccn1)CC2,i,2%,?,i,-2%,0%
C=CCn1cc(C(=O)NCCCOC)c(=O)c2cc(S(=O)(=O)N3CCC(C)CC3)ccc21,·,-1%,?,·,-8%,-3%
COc1ccc(S(=O)(=O)NCCC(C)C)cc1OC,i,8%,7%,i,2%,-2%
CC1Cc2ccccc2N1C(=O)c1cc2c(=O)n3ccccc3nc2n1C (stereo unspecified),3.2e-08M*,-11%,?,3.1e-08M*,6.3µM*,3%
COCC(=O)N1CCC2(CC1)CCN(c1cccc(-c3ccccc3)c1)CC2,i,-5%,?,i,10%,-1%
Cc1ccc(CN2CCSc3ccc(C(=O)N4CCN(c5ncccn5)CC4)cc32)cc1,7.1e-08M*,?,13µM*,5.6e-08M*,?,-1%
Cc1cc(C)n2nc(SCN3C(=O)c4ccccc4C3=O)nc2n1,i,-17%,-16%,i,?,3%
O=C(CCCCCN1C(=O)c2ccccc2C1=O)NCc1ccco1,i,0%,-13%,i,-2%,1%
c1ccc2[nH]c(CN3CCN(c4ncnc5c4oc4ccccc45)CC3)nc2c1,i,7%,-7%,i,?,0%
O=C(CSc1nnc(Cc2ccccc2)o1)NC1CC2CCC1C2 (stereo unspecified),i,8%,13%,i,-16%,0%
O=C(O)C1C2C=CC3(CN(C/C=C/c4ccccc4)C(=O)C13)O2 (stereo unspecified),·,-3%[11.4 µM],25µM*,·,?,1%
Cc1noc(C)c1S(=O)(=O)N1CCC(C(=O)N2CCN(c3ccc(Cl)cc3)CC2)CC1,i,-1%,1%,i,-14%,-1%
Cn1c(SCC(=O)N2CCCCCC2)nc2c([nH]c3ccccc32)c1=O,4.5e-08M*,4%,?,4.4e-08M*,6%,0%
c1ccc(-c2ccc(N3CCCC4(CCNCC4)C3)cc2)cc1,i,?,32µM*,i,?,-1%
COc1ccc(C(=O)Nc2nc3ccccc3[nH]2)cc1OC,i,1%,-5%,i,?,1%

# Assay outcomes from PubChem.
